What follows are compounds tested against Torsin-1A (Homo sapiens) (UniProt O14656) (assay: torsin A binders from cell lysate, primary screen, small-molecule microarray, wild-type, 635/667 nm (AID 1149)). Settings: COS7 hTOR1A-WT lysate, 635 nm fluorescence, higher = more signal.
Chain of Torsin-1A (Homo sapiens) (O14656 whole entry, looked up): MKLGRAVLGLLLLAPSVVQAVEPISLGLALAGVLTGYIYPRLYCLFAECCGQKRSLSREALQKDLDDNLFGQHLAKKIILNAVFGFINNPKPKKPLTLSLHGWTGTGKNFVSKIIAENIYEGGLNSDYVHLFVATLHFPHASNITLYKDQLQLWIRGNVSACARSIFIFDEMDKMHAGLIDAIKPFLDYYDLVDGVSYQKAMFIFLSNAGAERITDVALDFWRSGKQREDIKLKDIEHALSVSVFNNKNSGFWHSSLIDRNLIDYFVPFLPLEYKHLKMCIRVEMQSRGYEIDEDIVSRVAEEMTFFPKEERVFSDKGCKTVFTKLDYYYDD

Row | Compound | composite z-score
1 | CCOC(=O)C1=C[C@@H](C(C)(C)C)N(S(=O)(=O)c2ccc(C)cc2)[C@H]1c1ccc(OC)cc1 | 0.795
2 | CCCCC(=C=CC[C@H](O)c1ccccc1OCCO)CCO | -0.309
3 | C=CCC(OC(C)=O)[C@@H]1[C@@H](N(Cc2cccc3ccccc23)C(=O)c2ccc(C)cc2)c2cc(OCCCO)ccc2N1C(=O)Cc1ccc2ccccc2c1 (some centres not stated) | 0.125
4 | COC(=O)[C@@]1(Cc2ccc(F)cc2)[C@@H]2C(=CC(=O)[C@H]2CC(=O)C(=O)N2CCCC2)CN1C(=O)c1ccccc1 | 0.448
5 | COCCCNC(=O)[C@@]1(c2ccc([N+](=O)[O-])cc2)CC(=O)N(C2CCCCC2)[C@@H]1c1ccc(CO)cc1I | 0.95
6 | C=CCOC(=O)[C@H]1[C@@H]2C(=O)O[C@@H](c3ccccc3)[C@@H](c3ccccc3)N2[C@@H](c2ccc(OCCOC(=O)[C@H]3C[C@H]4C(=O)NCC(=O)N4[C@H]3c3ccc(O)cc3)cc2)[C@]12C(=O)Nc1ccccc12 | 0.603
7 | CC1CC/C=C\[C@H]2OC34C=CCN(CCN5CCOCC5)C(=O)[C@H]3N(C(CO)C(C)C)C(=O)[C@@H]4C2C(=O)O1 (some centres not stated) | 1
8 | CC(C)c1ccc(NN2C(C(O)c3ccccc3)C=CC3C(=O)N(c4ccccc4)C(=O)C32)cc1 (configuration not stated) | -0.388
9 | [N-]=[N+]=Nc1ccccc1C[C@@]1(C(=O)NCC(O)CO)N=C(c2ccc(OCCCO)cc2)O[C@@H]1c1ccccc1N=[N+]=[N-] (some centres not stated) | 1.53
10 | C=C(CCCC)C(=O)CC[C@@H](OC(C)=O)c1ccc(OCCO)cc1 | 1.34
11 | CN1C(=O)C2CC=C(C3=CCO[C@@H]3[C@H]3CCCN3S(=O)(=O)c3ccccc3[N+](=O)[O-])CC2C1=O (some centres not stated) | -0.23
12 | CC(C)[Si](C#Cc1ccccc1)(O[C@H](c1ccccc1)c1cn(Cc2ccccc2)nn1)C(C)C | 0.555
13 | COCCOC(=O)N1C(=O)[C@@]2(c3cc(C#CCNC(N)=O)ccc31)[C@H](C(N)=O)[C@H]1C(=O)O[C@H](c3ccccc3)[C@H](c3ccccc3)N1[C@@H]2c1ccc(O)cc1 | 0.572
14 | [N-]=[N+]=NCc1ccccc1C[C@]1(C(=O)N2CCCCC2)COC(c2ccc(OCCCO)cc2)=N1 | 0.555
15 | C=CCNC(=O)[C@H]1[C@@H]2C(=O)O[C@@H](c3ccccc3)[C@@H](c3ccccc3)N2[C@@H](c2ccc(OCCO)cc2)[C@]12C(=O)N(C(=O)OCCOC)c1ccc(C#CCC(C(=O)OC)C(=O)OC)cc12 | 0.77
16 | CCCCC(=C=CC[C@@H](O)c1ccccc1OCCO)C[C@@H](O)c1ccccn1 | -0.245
17 | COC(=O)C(CC#Cc1ccc2c(c1)[C@]1(C(=O)N2)[C@H](C(=O)NC[C@H](O)c2ccccc2)[C@H]2C(=O)O[C@H](c3ccccc3)[C@H](c3ccccc3)N2[C@@H]1c1ccc(O)cc1)C(=O)OC | -0.93
18 | COCCOC(=O)N1C(=O)[C@@]2(c3cc(C#CC4=CCCCC4)ccc31)[C@H](c1ccc(O)cc1)N1[C@H](c3ccccc3)[C@H](c3ccccc3)OC(=O)[C@H]1[C@@H]2C(=O)N1CCc2cc(OC)c(OC)cc2C1 | 0.175
19 | CC[C@@H](O[Si](C#C[Si](C(C)C)(C(C)C)C(C)C)(C(C)C)C(C)C)c1cn(Cc2cccc(Cl)c2)nn1 | 0.188
20 | C=C(CCCC)/C(=C/C[C@@H](OC(C)=O)c1cccc(OCCO)c1)c1cc(C(=O)OC)ccc1OC | 0.146
21 | CCCN1C(=O)[C@@]2(c3ccc([N+](=O)[O-])cc3)CC(=O)N(C3CCCCC3)[C@@H]2c2ccc(CO)cc21 | 0.515
22 | O=C1O[C@H](c2ccccc2)[C@H](c2ccccc2)N2[C@H]1[C@@H](C(=O)N1CCN(c3ncccn3)CC1)[C@]1(C(=O)Nc3ccc(C#CC4(O)CCCCCC4)cc31)[C@H]2c1ccc(O)cc1 | 0.574
23 | CC[C@@H](O[Si](C#C[Si](C(C)C)(C(C)C)C(C)C)(C(C)C)C(C)C)c1cn([C@H](CO)Cc2ccccc2)nn1 | 0.0922
24 | [N-]=[N+]=NCc1ccccc1[C@H]1OC(c2ccc(OCCCO)cc2)=N[C@@]1(CCS(=O)(=O)c1ccccc1)C(=O)O | -0.359
25 | COC(=O)[C@@]1(Cc2ccc(F)cc2)[C@H]2c3cc(C(=O)N4CCCC4)n(Cc4ccc(OC(F)(F)F)cc4)c3C[C@H]2CN1C(=O)c1ccccc1 | -0.0112
26 | CC(C)(C)OC(=O)CC[C@]1(C(N)=O)N=C(c2ccc(OCCCO)cc2)O[C@H]1c1ccccc1N=[N+]=[N-] | 0.448
27 | O=C1OCC=C[C@H]2OC34C=CCN(Cn5nnc6ccccc65)C(=O)[C@H]3N(CCO)C(=O)[C@@H]4[C@@H]12 (some centres not stated) | 1.09
